SKKanGAS inh – S. pyogenes SKKanGAS growth inhibitors in kanamycin, primary screen, streptokinase expression inhibitor project, SKKanGAS strain, BacTiter-Glo luminescence | 6 h | inhibition, % at 7.5 µM | AID 1662, 2009 | 1.3% of 300,000 active;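 active = mean replicate score, as percent of positive control median, at least 50; inconclusive = mean below 50 but one replicate at or above 50; inactive = mean and every replicate below 50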;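 note: strain carries kanamycin resistance gene driven by streptokinase promoter and grows in 40 µg/ml kanamycin; loss of luminescence reflects streptokinase promoter inhibition or plain growth inhibition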
MPTP inh – mitochondrial permeability transition pore inhibitors, primary screen, biochemical, isolated mouse mitochondria, absorbance; Ca2+ swelling absorbance, 30 min; inhibition, % at 10 µM; 1.4% of 360,000 active; AID 602449, 2012;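 active = inhibition of 50% or more, scaled per plate between neutral and stimulator controls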
Mdm2 MdmX PPI – inhibitors of human Mdm2-MdmX association, primary screen, cell-based, luminescence, split luciferase, SaOS-2, uHTS. Protein Mdm4 (Homo sapiens) + E3 ubiquitin-protein ligase Mdm2 (Homo sapiens), …. SaOS-2 split-luciferase Mdm2/MdmX complementation. inhibition, % at 8 µM. 3% of 330,000 active. AID 485346, 2010;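 active = inhibition of at least 50% at 8 µM in the primary screen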
Target sequence (O15151 whole entry, looked up): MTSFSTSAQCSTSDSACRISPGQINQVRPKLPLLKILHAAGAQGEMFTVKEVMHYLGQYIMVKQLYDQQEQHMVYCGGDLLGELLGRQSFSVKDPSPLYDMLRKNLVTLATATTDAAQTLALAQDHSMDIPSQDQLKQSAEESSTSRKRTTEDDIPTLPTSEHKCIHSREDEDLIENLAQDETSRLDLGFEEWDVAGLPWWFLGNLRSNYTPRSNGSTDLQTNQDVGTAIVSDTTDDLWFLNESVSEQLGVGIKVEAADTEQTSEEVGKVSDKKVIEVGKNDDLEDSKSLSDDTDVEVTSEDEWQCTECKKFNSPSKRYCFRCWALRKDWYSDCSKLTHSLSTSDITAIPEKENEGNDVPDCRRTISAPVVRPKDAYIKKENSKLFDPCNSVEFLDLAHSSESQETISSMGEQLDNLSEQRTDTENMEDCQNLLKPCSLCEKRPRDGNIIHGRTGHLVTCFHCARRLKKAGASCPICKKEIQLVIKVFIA
Target sequence (Q00987 whole entry, looked up): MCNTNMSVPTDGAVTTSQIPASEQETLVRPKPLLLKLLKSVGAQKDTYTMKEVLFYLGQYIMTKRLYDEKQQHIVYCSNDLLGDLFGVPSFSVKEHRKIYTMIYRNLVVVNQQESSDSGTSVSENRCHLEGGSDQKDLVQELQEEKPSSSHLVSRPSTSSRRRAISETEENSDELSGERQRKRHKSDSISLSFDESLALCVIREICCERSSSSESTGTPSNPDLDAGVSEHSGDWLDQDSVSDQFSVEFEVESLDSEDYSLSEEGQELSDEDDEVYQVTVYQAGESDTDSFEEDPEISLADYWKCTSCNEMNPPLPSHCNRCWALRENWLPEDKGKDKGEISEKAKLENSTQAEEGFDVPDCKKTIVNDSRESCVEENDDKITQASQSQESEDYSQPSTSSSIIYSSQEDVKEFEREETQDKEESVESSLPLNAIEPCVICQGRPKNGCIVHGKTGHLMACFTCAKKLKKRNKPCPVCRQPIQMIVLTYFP
CSC inhib – cancer stem cell viability inhibitors, primary screen, luminescence | inhibition, % at 7.5 µM | AID 2717, 2010 | cancer stem cell-like cells viability | 1.1% of 300,000 active; in the data active = inhibition above about 75%; inconclusive = no clear call, values can overlap the other calls; tested in HMLE shEcad cells
NR3A LBD binder – binders of NR3A ligand-binding domain, primary screen, biophysical, differential scanning fluorimetry, uHTS; NR3A LBD differential scanning fluorimetry, Tm shift; 0% = protein alone, 100% = glycine-bound protein; Tm shift relative to glycine control, % at 25 µM; 2.5% of 340,000 active; AID 1259313, 2017;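 active = melting temperature shift of at least 10% of the positive control shift, at one fixed dose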
Beta apoptosis – inhibitors of cytokine-induced beta cell apoptosis, primary screen, luminescence | INS-1E cytokine-induced death, ATP luminescence, 48 h; percent of positive-control rescue, neutral wells zero | 0.8% of 300,000 active | AID 435005, 2010 | protection from apoptosis, % (concentration not given with the values);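 active = Every replicate reaches about 75%, or at least half do and their mean reaches it too, limit read from the data; inconclusive = At least half of replicates reach the limit but their mean does not; inactive = Under half of replicates reach the limit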;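 note: higher means more ATP so stronger rescue from cytokine killing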
Of the large screens only hits and unclear results are named; the others gave an inactive call. Shown are actives, neighbours in structure and some others; about 6.9% of the full set was active somewhere.

COc1ccc2cc(C(=O)C3CCCN(C(=O)c4cncs4)C3)ccc2c1 (stereo not drawn)	none (no result: Beta apoptosis)
Cc1ccc(Cn2c(-c3nonc3N)nc3ccccc32)cc1	none
Cc1ccccc1CSc1ccc(-c2ccc3c(c2)OCO3)nn1	CSC inhib 87
COc1cc(/C=C2\SC(=S)N(Nc3ccccc3)C2=O)ccc1O	NR3A LBD binder 11 (no result: CSC inhib)
O=C(c1ccco1)N1CCN(Cc2nnnn2CCc2ccccc2)CC1	NR3A LBD binder 13
[O-][n+]1c2ccccc2cc2ccccc21	NR3A LBD binder 46
CCCCC1CC(CSC(=N)N)OC1=O (stereo not drawn)	none (no result: Beta apoptosis)
Cc1noc(C)c1S(=O)(=O)N(C)C[C@H]1Oc2c(NC(=O)Nc3ccc(C(F)(F)F)cc3)cccc2C(=O)N([C@H](C)CO)C[C@@H]1C	NR3A LBD binder 11 (no result: SKKanGAS inh, CSC inhib)
OCCNC(=S)NCCc1ccccc1	none
CC(C)(C)c1cc(C(=O)NC2CC2)n(Cc2ccc(F)cc2)n1	none
Cc1ccc(-c2cc(-c3ccccc3)nc(NN)n2)cc1	CSC inhib 83
Nc1[nH]n(-c2ccccc2)c(=O)c1N=Nc1ccc2ncsc2c1	NR3A LBD binder 14
COc1ccc(/C=C2\Sc3ccc(C(=O)N4CCOCC4)cc3N(C)C2=O)cc1	SKKanGAS inh 60
COc1ccc(-c2cc(-c3nnc(COC(=O)c4ccc(O)cc4)o3)c3ccccc3n2)cc1OC	NR3A LBD binder 15 (no result: Beta apoptosis)
CC1CCN(C(=O)COC(=O)/C=C/c2ccco2)CC1	none (no result: SKKanGAS inh)
Cc1nc(C(N)=O)nc2ccccc12	none (no result: Beta apoptosis)
CN(C)CCNC(=O)c1sc2nc(-c3ccccc3)cc(C(F)(F)F)c2c1N	CSC inhib 77.6
CC1=C(C(=O)NC2CC(C)(C)Cc3c2cnn3-c2cccc(F)c2)OCCO1 (stereo not drawn)	none
Cc1ccccc1NC1=CC(=O)CC(C)(C)C1	none (no result: Beta apoptosis)
Cc1ccccc1OCC(=O)Nc1ccccc1N1CCC(C)CC1	SKKanGAS inh 82 (no result: Beta apoptosis)
CCOC(=O)c1sc(=S)n(-c2cc(F)ccc2F)c1N	NR3A LBD binder 14
COc1cc(C(=O)N/N=C/c2cccc(Oc3ccccc3)c2)ccc1O	NR3A LBD binder 11
COc1ccc(-c2ncn(CCC#N)c2[N+](=O)[O-])cc1	SKKanGAS inh 97
CCOC(=O)c1cccc(NC(=O)CCc2nc(-c3ccc(C)cc3)no2)c1	none
CSc1nc(N)nc(SCC(=O)c2ccc(C)cc2)c1C#N	NR3A LBD binder 20
NC(=O)c1ccsc1NC(=O)COC(=O)c1ccccc1F	none (no result: SKKanGAS inh, CSC inhib)
COc1ccccc1NS(=O)(=O)c1cc(NC(=O)C(C)C)ccc1N1CCCCC1	none
N#CC1=C(SCC(=O)c2ccc(Cl)cc2)NC2=C(C(=O)CCC2)C1c1ccco1 (stereo not drawn)	CSC inhib 93
COc1cc(/C=N/NC(=O)c2ccc(N)cc2)ccc1OC(=O)c1cccc(C)c1	none
Nc1c2c(=O)oc(-c3ccccc3)cc2nn1-c1ccccc1	none
COc1ccc(N/N=C(/C(C)=O)N2CCCc3ccccc32)cc1	CSC inhib 88
COc1ccc(Cl)cc1NC(=O)COC(=O)c1cc(NS(=O)(=O)c2cccs2)ccc1O	NR3A LBD binder 25
COc1ccc(Cn2nnnc2C(C(C)C)N(Cc2ccco2)Cc2cccs2)cc1 (stereo not drawn)	CSC inhib 77
Cc1ccc(C(=O)N2CCN(c3ccc(NC(=O)c4cc(C)cc(C)c4)cc3)CC2)cc1	NR3A LBD binder 13
